Screening data as filed in PubChem BioAssay.
Hits are enriched below; roughly 0.3% of the tested compounds scored in any of these assays.
mcGAS lum – blocks mouse cGAS activity; Q8C6L5; recombinant cGAS, Kinase-Glo ATP depletion luminescence; inhibition, % at 12.5 µM; 160,000 tested, 0.15% active;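 also: 0% = negative control wells and 100% = reference inhibitor with no enzyme activity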
Target sequence (Q8C6L5 whole entry, looked up): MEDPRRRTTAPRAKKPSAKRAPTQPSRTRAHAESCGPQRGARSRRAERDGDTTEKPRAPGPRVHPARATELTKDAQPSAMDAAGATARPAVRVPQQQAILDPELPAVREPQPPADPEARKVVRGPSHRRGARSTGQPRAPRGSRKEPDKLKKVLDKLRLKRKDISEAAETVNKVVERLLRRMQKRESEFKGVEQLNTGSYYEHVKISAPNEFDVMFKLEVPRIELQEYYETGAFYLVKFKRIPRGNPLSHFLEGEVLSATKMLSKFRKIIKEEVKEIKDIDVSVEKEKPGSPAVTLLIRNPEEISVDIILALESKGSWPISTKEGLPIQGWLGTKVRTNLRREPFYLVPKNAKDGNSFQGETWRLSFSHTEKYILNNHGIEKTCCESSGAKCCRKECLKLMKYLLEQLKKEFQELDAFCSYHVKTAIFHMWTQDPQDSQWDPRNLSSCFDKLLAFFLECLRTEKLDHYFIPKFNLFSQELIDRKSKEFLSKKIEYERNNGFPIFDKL
hcGAS inh – inhibitors of human cGAS | Q8N884 | recombinant h-cGAS, ATP depletion, Kinase-Glo luminescence | inhibition, % at 12.5 µM | 290,000 tested, 0.081% active | AID 1259398;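 also: 0% = vehicle reaction and 100% = reaction without DNA for no activity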
NPYLR7 agonist – activates Aedes aegypti NPYLR7 receptor | HEK293T NPYLR7/Galpha15, GCaMP6s calcium fluorescence | activation, % at 10 µM | 270,000 tested, 0.15% active | AID 1259423; in the data active = activation above about 40%;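 also: 0% = vehicle and 100% = reference agonist at the receptor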
An asterisk follows results filed as active. Rule as the data show it, unless noted: active = inhibition above about 40%; inactive = the rest.

Results for Cc1ccc(-c2noc(CN3CCN(C(=O)COc4cc(C)cc(C)c4)CC3)n2)cc1 ?
mcGAS lum: -2; hcGAS inh: 2; NPYLR7 agonist: 2

Results for COC(=O)[C@]12CCC(C)(C)C[C@H]1[C@H]1C(=O)C=C3[C@@]4(C)C=C(C#N)C(=O)C(C)(C)[C@@H]4CC[C@@]3(C)[C@]1(C)CC2 ?
mcGAS lum: 52*; hcGAS inh: 38; NPYLR7 agonist: 1

Results for N#CC1C(=N)Oc2c(c(=O)oc3ccccc23)C1c1ccc([N+](=O)[O-])o1 (stereo not given) ?
mcGAS lum: 59*; hcGAS inh: -7; NPYLR7 agonist: -12

What do the screens show for `COc1nc(C)cc(C)c1CNc1ncccc1C(F)(F)F`?
hcGAS inh: 6; NPYLR7 agonist: -23

How did Oc1c(Cl)c(Cl)c(Cl)c(Cl)c1Cl do in these assays?
hcGAS inh: 70*; NPYLR7 agonist: 6

Results for COc1cccc(CN(C)C(C)C(=O)c2c(N)n(C)c(=O)n(C)c2=O)c1 (stereo not given) ?
hcGAS inh: -4; NPYLR7 agonist: 2

Results for CCn1nc(-c2cccs2)nc2c(=O)n(C)c(=O)nc1-2 ?
mcGAS lum: 59*; hcGAS inh: 17; NPYLR7 agonist: 12

What do the screens show for `CCOC(=O)C1C(=N)Oc2cc(C)[nH]c(=O)c2C12C(=O)N(Cc1ccc(Cl)cc1)c1ccccc12` (stereo not given)?
mcGAS lum: -7; hcGAS inh: -2; NPYLR7 agonist: -1

How did CC(C)c1ncc(C(=O)N2CCN3CCN(C)C(=O)C3C2)c(=O)[nH]1 (stereo not given) do in these assays?
mcGAS lum: -7; hcGAS inh: -5; NPYLR7 agonist: 0

How did CCOc1cc2c(cc1OCC)CNCC2 do in these assays?
mcGAS lum: -16; hcGAS inh: -5; NPYLR7 agonist: 0

Results for CC(=O)c1cccc(NC(=O)c2cccn(Cc3c(F)cccc3Cl)c2=O)c1 ?
hcGAS inh: -11; NPYLR7 agonist: 14

Results for CCN(CCc1ccccc1)Cc1nnsc1Cl ?
hcGAS inh: -5; NPYLR7 agonist: 11

Results for O=[N+]([O-])c1cc(C(F)(F)F)cc2c1no[n+]2[O-] ?
hcGAS inh: 0; NPYLR7 agonist: 10

Results for O=S(=O)(c1cc(F)cc(F)c1)N1CCN(CCOC(c2ccc(F)cc2)c2ccc(F)cc2)CC1 ?
mcGAS lum: -8; hcGAS inh: -7; NPYLR7 agonist: 4

How did N#CC1C(=N)Oc2c(c(=O)oc3ccccc23)C1c1cccc(F)c1 (stereo not given) do in these assays?
mcGAS lum: 4; hcGAS inh: 4; NPYLR7 agonist: -2

How did CNC(C)c1nc2ccccc2c(=O)n1-c1ccccc1Cl (stereo not given) do in these assays?
hcGAS inh: -5; NPYLR7 agonist: 10

Results for O=C(Nc1ccc2[nH]cc(CCN3CCOCC3)c2c1)c1c(F)c(F)c(F)c(F)c1F ?
mcGAS lum: -5; hcGAS inh: -2; NPYLR7 agonist: 22

Results for O=[N+]([O-])c1c(Cl)ccc2c1no[n+]2[O-] ?
mcGAS lum: 93*; hcGAS inh: 61*; NPYLR7 agonist: 2

Results for O=c1c(O)c(-c2ccc(O)c(O)c2)oc2c(O)c(O)cc(O)c12 ?
hcGAS inh: 47*; NPYLR7 agonist: -3

How did COc1ccc(C)cc1C(C)NC(C)C(=O)c1[nH]c(C)c(C(C)=O)c1C (stereo not given) do in these assays?
mcGAS lum: -6; hcGAS inh: -8; NPYLR7 agonist: 6

What do the screens show for `N#CC(C#N)=Cc1ccc(O)cc1`?
hcGAS inh: -7; NPYLR7 agonist: 4

How did COc1ccc2c3c([nH]c2c1)C(C)=NCC3 do in these assays?
mcGAS lum: -3; hcGAS inh: -6; NPYLR7 agonist: 0

How did CC(C)(C)c1ccc(COc2coc(CN3CCN(C(=O)Cc4ccc(F)cc4)CC3)cc2=O)cc1 do in these assays?
mcGAS lum: -5; hcGAS inh: -2; NPYLR7 agonist: 1

How did O=C(NCc1ccccn1)C(C1CCCC1)N1CCN(C(=O)Cc2ccccc2)CC1 (stereo not given) do in these assays?
mcGAS lum: -3; hcGAS inh: -2; NPYLR7 agonist: -9

How did O=C1OC2(c3cc(Br)c(O)cc3Oc3c2cc(Br)c(O)[c]3[Hg])c2ccccc21 (stereo not given) do in these assays?
mcGAS lum: 30; hcGAS inh: 0; NPYLR7 agonist: 98*

What do the screens show for `O=C(O)c1ccccc1-c1c2cc(Br)c(=O)cc-2oc2[c]([Hg])c(O)c(Br)cc12`?
hcGAS inh: 34; NPYLR7 agonist: 60*

How did CCc1ccccc1NC(=O)c1cccn(Cc2ccccc2C)c1=O do in these assays?
hcGAS inh: -10; NPYLR7 agonist: 14

Results for CC1=NCCc2c1[nH]c1cc(O)ccc21 ?
mcGAS lum: -1; hcGAS inh: -2; NPYLR7 agonist: 65*
